# KB-V1 MDR tox: kills drug-selected multidrug resistant KB-V1 cells; KB-V1 MDR cells viability, CellTiter-Glo, 72 h; Potency, µM (series often up to 46.1 µM), actives largely listed as cytotoxic; 400,000 compounds, 3.4% hits; also: % is scaled to controls: 0 for no effect and ±100 for the full control effect; nearly all actives have a fitted effect of over 60% in size
#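 Cytotoxicity via CellTiter-Glo luminescence after 72 h compound exposure at 37 degrees C. Cells: drug-selected KB-V1 line, DMEM phenol-red free plus 10% FBS. Compounds tested at multiple concentrations; normalized data fitted to concentration-effect curves.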
# HT1080 IDH1KD tx: toxicity to HT-1080 IDH1 knockdown cells (counter line) | HT-1080 IDH1 knockdown viability, ATP luminescence, 48 h | Potency, µM (doses to about 46.1 µM), for inactives: top-dose activity, negative = toxicity, actives largely listed as cytotoxic | 360,000 compounds, 2% hits | AID 686971;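 also: 0% = DMSO wells and -100% = cell-free medium wells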
#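 CellTiter-Glo luminescence after 48 h compound exposure at 37 degrees C of IDH1-knockdown HT-1080 cells in 5% FBS RPMI. %Activity scaled between DMSO wells and cell-free media wells, with curves fitted and assigned curve classes.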
# KB-3-1 cytotox: kills parental KB-3-1 adenocarcinoma cells | Potency, µM (series often up to 46.1 µM), hits mostly cytotoxic | 400,000 compounds, 1.4% hits | KB-3-1 viability, CellTiter-Glo ATP luminescence, 72 h | AID 1347075; also: % is scaled to controls: 0 for no effect and ±100 for the full control effect; nearly all actives have a fitted effect of over 60% in size
#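 Viability of parental KB-3-1 cells, measured by CellTiter-Glo luminescence, followed a 72 h incubation at 37 °C with pinned compounds in phenol-red-free DMEM containing 10% FBS.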
# SW480 rerep: induces DNA re-replication in SW480 colon adenocarcinoma cells | SW480 DNA re-replication, Hoechst DNA content imaging, 48 h | Potency, µM (series often up to 46.1 µM), inactives show at the top dose re-replication activation, usual class: activators | 340,000 compounds, 1.8% hits | AID 624297; also: % of control where 0% means no effect; nearly all actives have a fitted effect of over 55% in size
#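 Per well, 250 cells were exposed to pinned compound for 48 hr. Nuclear DNA was visualised with Hoechst (40 min, 37 C) and total object intensity recorded by fluorescence scanning.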
# HT1080NT lethal: kills 2HG-producing HT-1080-NT fibrosarcoma cells | 360,000 compounds, 1.6% hits | HT-1080-NT fibrosarcoma viability, CellTiter-Glo ATP luminescence, 48 h | Potency, µM (titrated, usually from 46.1 µM), without a hit: top-dose activity, negative = less viability, hits mostly cytotoxic | AID 686970;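 also: NT is the 2HG producing partner of a matched IDH1 knockdown line; 0% = DMSO-treated cells and -100% = media-only wells without cells; nearly all actives have a fitted effect of over 55% in size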
#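 HT-1080-NT fibrosarcoma cells (2HG-overproducing), 750 cells/well in RPMI with 5% FBS, dosed after 2 h and incubated 48 h at 37C. CellTiter-Glo luminescence normalized to DMSO and no-cell wells; concentration-response curves fitted and classed.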
# MCF10A rereplic: DNA re-replication induction in MCF 10a cells. MCF 10A DNA re-replication, Hoechst nuclear intensity, 48 h. Potency, µM (top dose mostly 46.1 µM), inactives show at the top dose activity, positive = re-replication, hits mostly activators. 350,000 compounds, 2.9% hits; also: % of control where 0% means no effect; nearly all actives have a fitted effect of over 50% in size
# * hit, by the source's call; i = inactive; ? = inconclusive; nt = not tested or not shown; ! = a repeat was not active; [ ] = remark or other dose. An excerpt weighted towards active compounds, which were near 8% of everything screened. Calls follow the shape of the dose curve; as a rule, active = well fitted curve in the direction sought with a large enough effect; inconclusive = small, poorly fitted or top-dose-only effect, or another doubt; inactive = no such curve, though single readings can be large; an effect the other way counts as inactive or inconclusive. Potency is read from the fitted curve at half-maximal effect.
SMILES,KB-V1 MDR tox,HT1080 IDH1KD tx,KB-3-1 cytotox,SW480 rerep,HT1080NT lethal,MCF10A rereplic
Nc1cccc(-c2nc3ccc(C(=O)c4ccccc4)cc3[nH]2)c1,3.7µM*,10µM*,6.5µM*,18µM*,13µM*,?
CN(C)c1ccc(/C=C/c2ccc3ccccc3n2)cc1,7.3µM*!,?,8.2µM*!,23µM*,?,5.2µM*
Cc1ccc(-c2nc3cc(C)c(Br)c(C)n3c2CC2CCCCC2)cc1,i,-17%,?,nt,2%,nt
COc1ccc(/C=C2\COc3ccccc3C2=O)cc1OC,i,18µM*,?,?,12µM*,?
Cc1cc(NC(=O)c2ccc(Br)o2)cc(-c2nc3ccccc3o2)c1O,?,nt,i,nt,nt,nt
COCn1cnc(-c2ccccc2)c1-c1ccccc1,i,0%,i,-5%,2%,14%
COc1ccc2c(c1OC)c(=O)n1c3ccc(OC(C)C(=O)NCCN4CCOCC4)cc3c3ccnc2c31 (stereo not drawn),i,-4%,i,?,-4%,-5%
Cc1ccccc1NC(=O)N1c2ccccc2CC1C (stereo not drawn),i,5%,i,-11%,4%,5%
Cn1cnc([N+](=O)[O-])c1Sc1ncnc2nc[nH]c12,?,4.1µM*,1.8µM*,6%,4.1µM*,?
Cc1cccc(CNC(=O)c2ccc(NC(=O)N3CC(C)Sc4ccccc43)cc2)c1 (stereo not drawn),i,nt,i,nt,nt,nt
OCC1CCN(Cc2cn(Cc3ccccc3)nc2-c2cc3ccccc3o2)CC1,?,?,i,22%,?,4%
COc1cccc(CNC(=O)COC(=O)c2ccc(C(=O)c3ccccc3)cc2)c1,i,?,i,0%,-3%,13%
O=C(NCCN1CCN(c2ccccc2)CC1)c1ccc2c(c1)[nH]c(=S)n1c3ccccc3nc21,?,-17%,i,-4%,-15%,?
O=C(NC(=S)N1CCCCC1)C12CC3CC(CC(C3)C1)C2,i,7%,i,0%,12%,1%
O=C(c1ccccc1)c1cc([N+](=O)[O-])ccc1N1CCCC1,i,-19%,?,11%,-7%,?
Cc1noc(C)c1COc1ccc(C(=O)N2CCC(C)CC2)cc1,23µM*,0%,i,2%,1%,0%
N#C/C(=C\N1CCN(Cc2ccc3c(c2)OCO3)CC1)c1nc2ccccc2s1,21µM*,?,?,?,?,21µM*
CCOC(=O)[C@]12CCCC=C1N(Cc1cccc3ccccc13)C(=O)[C@H](CC(=O)N1CCCC1)C2,9.2µM*,-10%,i,nt,-10%,nt
CCC(C(=O)OCC(=O)N1CCN(S(=O)(=O)c2ccc(C)cc2C)CC1)c1ccccc1 (stereo not drawn),15µM*,10%,i,-8%,2%,-2%
O=C1NC(=S)S/C1=C/c1ccc(OC(=O)c2ccco2)cc1,i,-3%,i,2%,-4%,?
Oc1ccc(/C=N/NC(=S)Nc2cccnc2)c(O)c1O,i,4%,i,2%,4%,-14%
NS(=O)(=O)c1ccc(CCNc2nc3c(-c4cccc(F)c4)nnn3c3ccc(Cl)cc23)cc1,i,nt,?,nt,nt,nt
CCn1cc(C(=O)N2CCN(c3ccccn3)CC2)c2cc(OC)c(OC)cc2c1=O,16µM*,-12%,i,0%,4%,-2%
COc1cccc(/C=N/Nc2cc(Cl)nc(C)n2)c1O,?,-2%,i,0.29µM*,-6%,7.3µM*
COc1ccc(-c2cc(C(F)(F)F)n3nc(C(=O)OC(C)C)cc3n2)cc1,i,nt,i,nt,nt,nt
SMILES,KB-V1 MDR tox,HT1080 IDH1KD tx,KB-3-1 cytotox,SW480 rerep,HT1080NT lethal,MCF10A rereplic
Cc1ccc(S(=O)(=O)NCCCN(C)C)cc1,i,11%,i,-6%,2%,6%
CCCC(c1nnnn1CS(=O)(=O)c1ccc(C)cc1)N1CCN(c2ccccc2)CC1 (stereo not drawn),?,-9%,i,16%,0%,-4%
Cc1cccc(C)c1NS(=O)(=O)c1ccc(NS(=O)(=O)c2ccc3c(c2)OCCO3)cc1,i,nt,i,nt,nt,nt
Cc1nc(Nc2nc(-c3ccccc3)cc(=O)[nH]2)nc2ccccc12,?,18µM*,?,?,?,?
Cc1nc2ccccn2c1-c1csc(Nc2cccc(O)c2)n1,10µM*,1.5µM*,?,?,1.6µM*,?
COc1ccc(CNC(=O)Nc2ccc(OC)cc2)cc1,i,-8%,i,?,4%,18µM*
Cc1ccccc1N(CC(=O)NC1CCCC1)C(=O)c1oc(C(C)(C)C)cc1C,16µM*,2%,i,?,-6%,?
CCCSc1nc(=S)n(Cc2ccccc2)c(C)c1C(C)=O,i,-9%,i,2%,-8%,2%
CSc1ccccc1C(=O)Nc1nc2ccccc2c(=O)[nH]1,i,-2%,i,11%,-25%,-3%
Cc1ccccc1NC(=S)N(C)Cc1cn(C)c2ccccc12,18µM*,5%,i,0%,-1%,1%
CCCNC(=O)OCc1cccnc1Sc1ccc(C)cc1,?,-12%,i,-5%,0%,-3%
Cc1sc2nc3ccc(N4CCCC4)nn3c(=O)c2c1C,16µM*,1%,?,-4%,-1%,10%
Cc1nn(C)c2c1c(-c1ccccc1)cc(=O)n2CC(=O)NC(C)(C)C,i,nt,i,nt,nt,nt
Cc1ccc(S(=O)(=O)NC(CC(=O)OCc2ccccc2)C(=O)OCc2ccccc2)cc1 (stereo not drawn),i,17%,?,nt,5%,nt
Cc1ccc(Cl)cc1N1CCN(C(=O)CCS(=O)(=O)c2ccc3c(c2)oc(=O)n3C)CC1,7.3µM*,nt,i,nt,nt,nt
COc1cc(C(CC(=O)Nc2ccc(F)cc2F)N2Cc3ccccc3C2=O)cc(OC)c1OC (stereo not drawn),i,nt,i,nt,nt,nt
CCOC(=O)c1c(C)[nH]c(C)c1S(=O)(=O)N1CCC(C(=O)NCc2cccc(OC)c2)CC1,i,nt,i,nt,nt,nt
